We go through 23 compounds from PubChem BioAssay (Tox21).

Unmarked numbers belong to inactive results. Results filed as inconclusive are left out. Activity calls are given as the source filed them. Unless noted, the call rests on the fitted dose curve; in most records, active means well fitted curve in the direction sought with a large enough effect in the repeat runs; inconclusive means weak or mixed curves; inactive means flat fitted curve, though single readings scatter.

The nature of assay [1]: qHTS assay to test for compound auto fluorescence at 535 nm (green) in HEK293 cells (AID 720680).
Assay [2] in a line: qHTS assay to test for compound auto fluorescence at 460 nm (blue) in HEK293 cell free culture (AID 720681). The gist of the method: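 Test compounds were pinned into cell-free culture medium (DMEM with 10% FBS) and fluorescence was read directly at Ex/Em 405/460 nm. Signals were expressed as fluorescence equivalents of triamterene, with DMSO vehicle as control.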
Assay [3] in a line: qHTS assay to test for compound auto fluorescence at 535 nm (green) in HEK293 cell free culture (AID 720682). The gist of the method: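 Intrinsic compound fluorescence is measured in culture medium containing 10% FBS, with excitation at 485 nm and detection at 535 nm, referenced to fluorescein.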
The nature of assay [4]: qHTS assay to test for compound auto fluorescence at 590 nm (red) in HEK293 cell free culture (AID 720683). The procedure, abridged: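 Tox21 10K library compounds were pinned into cell-free DMEM with 10% FBS and fluorescence was read at excitation 540 nm. Activity is expressed as Rose Bengal sodium equivalency.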
A short description of assay [5]: qHTS assay to test for compound auto fluorescence at 590 nm (red) in HepG2 cell free culture (AID 720684). The gist of the method:
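Measured in medium alone (MEM containing 10% FBS) following pintool addition of compound; emission at 590 nm with 540 nm excitation, referenced to Rose Bengal sodium.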

A short description of assay [6]: qHTS assay to test for compound auto fluorescence at 460 nm (blue) in HepG2 cell free culture (AID 720685). The procedure, abridged:
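Compound (23 nL) or DMSO pinned into cell-free MEM with 10% FBS; blue fluorescence read at 405/460 nm excitation/emission, expressed as auto-fluorescence equivalency to triamterene.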

The nature of assay [7]: qHTS assay to test for compound auto fluorescence at 460 nm (blue) in HepG2 cells (AID 720687). The gist of the method: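 Cells (2,000/well in MEM with 10% FBS) attached overnight at 37 C, then were exposed to compound or DMSO for 1 hr at 37 C, 5% CO2. Fluorescence read at Ex/Em 405/460 nm, expressed as triamterene-equivalent signal.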
In assay [8] the target is Glucocorticoid receptor (Homo sapiens) (UniProt P04150). Kind of assay: qHTS assay to identify small molecule agonists of the glucocorticoid receptor (GR) signaling pathway (AID 720691; active means well fitted activation curve with a large enough effect in the signal ratio in the repeat runs, not every such curve was filed as active; the % refers to the signal ratio). The procedure, abridged: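 GR-bla HeLa cells carrying a GRE-driven beta-lactamase reporter, exposed to compounds for 18 h at 37 C. Reporter activation read as fluorescence after 2 h with LiveBLAzer B/G FRET substrate at room temperature.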
Glucocorticoid receptor (Homo sapiens), sequence (P04150 whole entry, looked up): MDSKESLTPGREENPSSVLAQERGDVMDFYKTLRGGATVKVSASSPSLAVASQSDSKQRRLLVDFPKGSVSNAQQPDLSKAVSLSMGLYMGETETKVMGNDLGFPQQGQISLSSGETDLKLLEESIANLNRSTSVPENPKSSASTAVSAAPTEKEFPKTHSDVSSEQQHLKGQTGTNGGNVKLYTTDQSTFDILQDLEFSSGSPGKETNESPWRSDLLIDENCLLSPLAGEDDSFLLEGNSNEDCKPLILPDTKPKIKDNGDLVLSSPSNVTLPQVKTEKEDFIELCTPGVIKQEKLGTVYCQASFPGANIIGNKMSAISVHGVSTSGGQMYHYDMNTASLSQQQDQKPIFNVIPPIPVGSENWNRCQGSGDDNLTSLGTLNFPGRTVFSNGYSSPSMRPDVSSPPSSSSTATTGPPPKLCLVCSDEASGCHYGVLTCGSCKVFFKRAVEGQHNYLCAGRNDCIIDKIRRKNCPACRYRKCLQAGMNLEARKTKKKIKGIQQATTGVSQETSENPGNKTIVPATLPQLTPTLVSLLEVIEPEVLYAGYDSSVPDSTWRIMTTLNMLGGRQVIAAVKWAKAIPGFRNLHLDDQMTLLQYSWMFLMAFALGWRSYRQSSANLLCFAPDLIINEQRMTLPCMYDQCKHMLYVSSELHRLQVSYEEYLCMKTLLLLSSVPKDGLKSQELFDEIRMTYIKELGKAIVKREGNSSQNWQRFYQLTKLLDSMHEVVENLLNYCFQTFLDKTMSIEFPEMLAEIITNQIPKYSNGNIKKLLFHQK

For assay [9] the target is unchanged. Kind of assay: qHTS assay to identify small molecule antagonists of the glucocorticoid receptor (GR) signaling pathway (AID 720692; active means well fitted inhibition curve with a large enough effect in the signal ratio in the repeat runs, not every such curve was filed as active; the % refers to the signal ratio; further: potency means the concentration at half of the fitted maximal effect). The gist of the method: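 GR-bla HeLa cells carrying a GRE-driven beta-lactamase reporter received compound after 4 h plating, then dexamethasone (5 nM final). After 18 h at 37C, the FRET substrate was loaded for 2 h at room temperature and fluorescence read.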

For the compound `NC(=O)CI`, the call in assay [1], in [2], in assay [3], in assay [4], in assay [5] and in assay [6] was inactive. In assay [7], the outcome was inactive.

For the compound `Nc1ccc(N=Nc2ccc(-c3ccc(N=Nc4c(S(=O)(=O)O)cc5cc(S(=O)(=O)O)c(N=Nc6ccccc6)c(O)c5c4N)cc3)cc2)c(N)c1`, the compound was classed as inactive in assay [1], in assay [2], in assay [3], in assay [4], in [5] and in [6]. Moreover, the compound was classed as inactive in assay [7] and in [8].

Consider `CN1C(=O)C(O)N=C(c2ccccc2)c2cc(Cl)ccc21` (configuration not stated), for which the call in assay [1], in assay [2], in [3], in assay [4], in assay [5] and in assay [6] was inactive. Besides, the compound was called inactive in assay [7].

Take `COP(=S)(OC)Oc1cc(Cl)c(I)cc1Cl`: the call in [1], in assay [2], in [3], in [4], in [5] and in assay [6] was inactive. The outcome in assay [7] and in [8] was inactive. For the same compound, the Potency in [9] is 24.5 µM (active).

On to `CCC(COC(=O)c1cc(OC)c(OC)c(OC)c1)(c1ccccc1)N(C)C` (configuration not stated), for which the call in assay [1], in assay [2], in assay [3], in assay [4], in assay [5] and in assay [6] was inactive. Also, the compound was called inactive in assay [7] and in assay [8]. Further, the Potency entry in assay [9] was “inactive”.

Take `CC(C)(Cl)[N+](=O)[O-]`: the outcome in assay [1], in assay [2], in [3], in assay [4], in assay [5] and in [6] was inactive. In addition, the compound was classed as inactive in assay [7] and in assay [8]. Also, the Potency entry in assay [9] was “inactive”.

Consider `C=CCCl`, for which the outcome in assay [1], in assay [2], in assay [3], in assay [4], in assay [5] and in assay [6] was inactive. Further, the result in assay [7] and in assay [8] was inactive.

On to `[CH3][Sn]([CH3])([Cl])[Cl]`, for which the result in assay [1], in assay [2], in [3], in assay [4], in assay [5] and in [6] was inactive. For the same compound, the call in assay [7] was inactive.

Regarding `O=C(OC1CCCCC1)c1ccccc1C(=O)OC1CCCCC1`, the call in [1], in assay [2], in assay [3], in assay [4], in assay [5] and in assay [6] was inactive. The result in assay [7] and in [8] was inactive.

`COc1nn(C(=O)NS(=O)(=O)c2ccccc2OC(F)(F)F)c(=O)n1C`: the call in assay [1], in [2], in assay [3], in [4], in [5] and in assay [6] was inactive. Besides, the compound was classed as inactive in assay [7] and in assay [8]. For the same compound, in assay [9], the Potency entry was “inactive”.

As to `Nc1nc(N)nc(N)n1`, the compound was called inactive in assay [1], in assay [2], in assay [3], in assay [4], in assay [5] and in [6]. The compound was called inactive in assay [7] and in assay [8]. Further, the Potency entry in assay [9] was “inactive”.

For the compound `O=S1(=O)OC(c2cc(Br)c(O)c(Br)c2)(c2cc(Br)c(O)c(Br)c2)c2ccccc21`, the call in [1], in assay [2], in assay [3], in assay [4], in [5] and in assay [6] was inactive. Further, the outcome in assay [7] and in assay [8] was inactive. In [9], the Potency result is “inactive”.

Regarding `COc1c(C(C)(C)C)cc([N+](=O)[O-])c(C)c1[N+](=O)[O-]`, the outcome in [1], in assay [2], in assay [3], in assay [4], in assay [5] and in [6] was inactive. In addition, the outcome in assay [7] and in assay [8] was inactive. The Potency result in assay [9] is “inactive”.

Consider `CCCCNP(N)(N)=S`, for which the compound was classed as inactive in assay [1], in assay [2], in assay [3], in [4], in [5] and in assay [6]. In addition, the call in [7] and in assay [8] was inactive.

With `NCC(CC(=O)O)c1ccc(Cl)cc1` (configuration not stated), the result in [1], in assay [2], in [3], in [4], in assay [5] and in [6] was inactive. Besides, the outcome in assay [7] and in assay [8] was inactive. Besides, the Potency entry in assay [9] is “inactive”.

With `COC1=CC(=O)O[C@@H](CCc2ccccc2)C1`, the compound was called inactive in assay [1], in assay [2], in assay [3], in assay [4], in [5] and in assay [6]. Further, the compound was called inactive in assay [7] and in [8]. The Potency result in [9] was “inactive”.

`II`: the outcome in assay [1], in [2], in assay [3], in assay [4], in [5] and in assay [6] was inactive. For the same compound, the result in assay [7] and in assay [8] was inactive. Besides, the Potency result in assay [9] was “inactive”.

Consider `CN(C)c1ccc(N(C)C)cc1`, for which the call in assay [1], in assay [2], in [3], in assay [4], in [5] and in assay [6] was inactive. For the same compound, the result in [7] and in [8] was inactive.

With `CC(O)(CS(=O)(=O)c1ccc(F)cc1)C(=O)Nc1ccc(C#N)c(C(F)(F)F)c1` (configuration not stated), the compound was classed as inactive in [1], in assay [2], in assay [3], in [4], in assay [5] and in assay [6]. The call in assay [7] and in [8] was inactive. Besides, the Potency result in [9] was “inactive”.

With `C=COC(C)=O`, the compound was called inactive in assay [1], in assay [2], in assay [3], in [4], in [5] and in [6]. The call in assay [7] was inactive.

Consider `BrCC(Br)C1CCC(Br)C(Br)C1` (configuration not stated), for which the outcome in assay [1], in assay [2], in assay [3], in assay [4], in assay [5] and in assay [6] was inactive. Moreover, the outcome in assay [7] and in assay [8] was inactive.

Regarding `CN1[C@@H]2CC[C@H]1CC(OC(=O)c1cc(Cl)cc(Cl)c1)C2` (some centres not stated), the result in assay [1], in [2], in assay [3], in [4], in assay [5] and in [6] was inactive. Moreover, the call in [7] and in assay [8] was inactive.

For the compound `COCC(C)N(C(=O)CCl)c1c(C)csc1C` (configuration not stated), the outcome in assay [1], in [2], in assay [3], in assay [4], in assay [5] and in assay [6] was inactive. Besides, the compound was classed as inactive in assay [7] and in [8]. The Potency entry in [9] was “inactive”.
